From PubChem BioAssay
AmpC nodet inh – AmpC beta-lactamase inhibition, detergent-free assay. P00811. actives 1.8% (n = 71,000). AmpC nitrocefin hydrolysis, absorbance 480 nm, no detergent. Potency, µM (highest dose often 28.7 µM), for the others: at the top dose activity change, negative = inhibition; further: % of control where 0% means no effect
Target sequence (P00811 whole entry, looked up): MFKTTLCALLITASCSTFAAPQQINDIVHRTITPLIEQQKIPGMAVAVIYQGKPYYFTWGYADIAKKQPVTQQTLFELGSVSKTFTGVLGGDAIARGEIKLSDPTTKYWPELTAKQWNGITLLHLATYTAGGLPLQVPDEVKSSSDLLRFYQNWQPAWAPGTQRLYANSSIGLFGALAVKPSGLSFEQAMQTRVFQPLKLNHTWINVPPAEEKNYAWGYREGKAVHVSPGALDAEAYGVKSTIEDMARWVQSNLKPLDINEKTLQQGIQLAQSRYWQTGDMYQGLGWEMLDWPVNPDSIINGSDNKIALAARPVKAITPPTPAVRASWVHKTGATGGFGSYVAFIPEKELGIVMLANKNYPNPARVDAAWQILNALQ
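AmpC, 20 mM phosphate pH 7.0; 15 min cpd preinc, RT; start with nitrocefin (800 uM stock); A480 kinetic read, 20 s intervals, 4 min. No-enzyme wells = negative control.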
Anthrax LT inh – anthrax lethal toxin internalization inhibition. Cells, anthrax lethal toxin internalization, FRET ratio (460/530). Potency, µM (highest dose often 40 µM), for the others: top-dose activity change, negative = inhibition, most hits filed as inhibitors. actives 0.67% (n = 70,000); further: on the % scale 0 is the no-effect control and ±100 the full control effect; nearly all actives have a fitted effect of over 50% in size
Prx2 Sm inh – Schistosoma mansoni Prx2 inhibition. S. mansoni Prx2 activity coupled to TGR/GSH (TGR is thioredoxin glutathione reductase), NADPH fluorescence loss, qHTS. Potency, µM. actives 0.07% (n = 65,000). AID 448
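Prx2 activity was followed as the loss of NADPH fluorescence (ex 365/em 450 nm), read every 30 sec for 8 min after H2O2 start. The enzyme mix (50 nM Prx2, 25 nM TGR, GSH, NADPH; pH 7.4 phosphate buffer) was incubated with compound for 15 min at room temperature first.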
AmpC inh det – inhibitors of E. coli AmpC beta-lactamase with detergent | P00811 | purified AmpC, nitrocefin hydrolysis with detergent | Potency, µM (top dose mostly 28.7 µM), for inactives: at the highest dose activity change, negative = inhibition | actives 0.09% (n = 71,000) | AID 584; active means well fitted curve in the direction sought with a large enough effect; inconclusive means small, poorly fitted or top-dose-only effect; further: on the % scale 0 is the no-effect control and ±100 the full control effect
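E. coli AmpC (5.3 nM) in 20 mM phosphate pH 7.0 with 0.01% Triton X-100, preincubated 15 min RT with compound; nitrocefin (2 uL of 800 uM stock) hydrolysis followed by 480 nm absorbance every 20 s over 4 min.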
* marks the source's active call; other numbers are inactive results; u = inconclusive; x = not tested or not shown; [ ] = remark or other dose. Hits are enriched below; roughly 2.6% of the tested compounds scored in any of these assays. Unless noted, the call rests on the fitted dose curve. Potency means the concentration at half of the fitted maximal effect.

SMILES | AmpC nodet inh | Anthrax LT inh | Prx2 Sm inh | AmpC inh det
CCCCNC(=O)CS(=O)Cc1nc(-c2cccc(C)c2)oc1C (stereo not given) | 4µM*[single pt active] | -8% | >57 | 10%
O=C(Nc1ccccc1-c1nc2ccccc2o1)c1ccc2c(c1)OCCO2 | -21% | -17% | >57 | 5%
C=C[C@@](C)(O)CC[C@H]1[C@]2(C)CCCC(C)(C)[C@H]2CC[C@]1(C)O | 126% | u | >57 | -3%
CN1CCN(c2ncc3nc(-c4ccccc4)c(=O)n(Cc4ccc(F)cc4)c3n2)CC1 | 127% | u | >57 | 0%
COc1nc(Nc2cccc(C(F)(F)F)c2)nc(OC)n1 | -13% | -21% | >57 | 8%
CCOC(=O)N1CCN(c2c(NCC3CCN(Cc4cccc(C)c4)CC3)c(=O)c2=O)CC1 | 4µM*[single pt active] | 12% | >57 | 15%
CCc1ccc(N(CC(=O)NC2CCCCC2)S(=O)(=O)c2c(C)noc2C)cc1 | 4µM*[single pt active] | -24% | >57 | 12%
CCCOC(=O)C1C2C=CC3(CN(c4ccc(Cl)c(F)c4)C(=O)C13)O2 (stereo not given) | u | -15% | >57 | 13%
CC(=O)O[C@@H]1CC[C@]2(C)[C@H]3CC[C@]4(C)[C@H](C[C@H]5CCCC[C@@]54C(C)=O)[C@@H]3CC(=O)[C@@]2(O)C1 | 23% | u | >57 | -2%
O=C1C2C3C=CC(C2C(=O)N1CN1CCOCC1)C1C2C(=O)N(CN4CCOCC4)C(=O)C2C31 (stereo not given) | -12%[5.75 µM] | u | >57 | 13%[5.75 µM]
CCOC(=O)N1CCN(c2c(NCCCOC(C)C)c(=O)c2=O)CC1 | 4µM*[single pt active] | -14% | >57 | 8%
COc1ccc(N2CCN(CCCNC(=O)CC3Oc4ccc(C)cc4NC3=O)CC2)cc1 (stereo not given) | 4µM*[single pt active] | u | >57 | 13%
O=C(O)c1cccc([As]=[As]c2cccc(C(=O)O)c2)c1 (stereo not given) | 4%[5.75 µM] | u | 0.25* | 0%[5.75 µM]
CCc1ccc(NC2=NCC(=O)N2Cc2ccc3c(c2)OCO3)cc1 | 44% | 10µM* | >57 | 0%
COc1ccc(NC(=O)c2ccc(-c3ccc(-c4noc(C)n4)cc3C)cc2)cc1OCCN(C)C | 161% | 16µM* | >57 | -1%
COc1ccc(CCNC(=O)C2(C)CCC(=O)N2Cc2ccc3c(c2)OCO3)cc1OC (stereo not given) | 4µM*[single pt active] | -1% | >57 | 11%
C=CCSc1nnc(NC(=O)CSc2nc3ccccc3o2)s1 | 10µM*[single pt active] | 26% | >57 | -3%
Cc1ccc(C(=O)Cn2c3c(sc2=N)CCCC3)cc1 | 47% | 16µM* | >57 | -3%
CCSc1nnc(Cn2c(=O)sc3ccccc32)n1C | 4µM*[single pt active] | -6% | >57 | 14%
Oc1cc(CN2COc3ccccc32)c(O)cc1CNC1CCCCC1 | -4%[5.75 µM] | u | >57 | 0%[5.75 µM]
S=C=Nc1cccc2ccccc12 | -10% | x | x | 10%
CCOc1ccc(-n2c(Cc3cc(=O)[nH]c(=O)[nH]3)nnc2SC(C)C(=O)OC)cc1 (stereo not given) | 24% | -8% | >57 | 10%
NC(N)=N[C@H](CCC(=O)O)C(=O)O | 7% | 13% | >57 | -8%
CCCCN(C)S(=O)(=O)c1ccc(C(=O)Nc2nnc(-c3cccs3)o2)cc1 | 16µM* | -4% | >57 | -1%
CC(=O)CC(=O)Nc1ccccc1 | 12% | 0% | x | 12%
SMILES | AmpC nodet inh | Anthrax LT inh | Prx2 Sm inh | AmpC inh det
CN1CCN(c2ccc(N)c(N3CCN(C)CC3)c2)CC1 | 10% | 13µM* | >57 | 11%
N[C@H](CS(=O)O)C(=O)O | 6% | -3% | >57 | 2%
N#Cc1cccc(-c2nc3cnc(N4CCOCC4)nc3n(C[C@H]3CCCO3)c2=O)c1 | 9% | u | >57 | -1%
Cc1cccc(-c2nc(CS(=O)CC(=O)NC3CCCC3)c(C)o2)c1 (stereo not given) | 4µM*[single pt active] | 0% | >57 | 11%
CCC1CCCN1Cn1cnc2c([nH]c3ccc(OC)cc32)c1=O (stereo not given) | 2% | -5% | >57 | -2%
CCCn1c(C)nc2c(N3CCCN(Cc4ccccc4)CC3)nc(C)nc21 | 107% | -4% | x | 15%
O=C(Nc1ccccc1)c1ccccc1O | -10% | -13% | >57 | 2%
CCOc1ccc(OCC)c(S(=O)(=O)NCc2ccc3c(c2)OCO3)c1 | 4µM*[single pt active] | -11% | >57 | 14%
Cn1c(C(=O)NCC2CCCO2)cc2c(=O)n(C)c3ccccc3c21 (stereo not given) | 4µM*[single pt active] | 5% | >57 | 12%
O=C(NCCCN1CCN(c2ccccc2F)CC1)C1CCCN(S(=O)(=O)c2cnc[nH]2)C1 (stereo not given) | 4µM*[single pt active] | -2% | x | 11%
CC(C)=CCC/C(C)=C/CO/N=C1/C[C@@H](O)[C@@H](O)[C@@H]2[C@@H]3C(=O)N(Cc4ccc5c(c4)OCO5)C(=O)[C@H]3CC[C@H]12 | x | -3%[8 µM] | x | x
CCCS(=O)(=O)NCCc1csc(-c2cccnc2)n1 | 17% | -2% | >57 | 11%
Cc1cc(NC(=O)c2cc(C)on2)no1 | 7% | 0% | >57 | 0%
CC(C)(C)OC(=O)N1CCC(C(N)=O)CC1 | 4µM*[single pt active] | -13% | >57 | 12%
COc1ccc(Oc2ncc3nc(-c4cc(F)cc(F)c4)c(=O)n(C[C@H]4CCCO4)c3n2)cc1 | 34% | u | >57 | 4%
Cn1nnnc1SCC1=C(C(=O)O)N2C(=O)[C@@H](NC(=O)[C@@H](O)c3ccccc3)[C@@H]2SC1 | -18%[12.8 µM] | 0%[3.58 µM] | >57 | -3%[12.8 µM]
CC(=O)OC/C=C(C)/C=C/C=C(C)/C=C/C1=C(C)CCCC1(C)C | 58% | 16% | x | 12%
CC(=O)C1=C(C)NC(SCC(=O)c2cc(Cl)ccc2Cl)=C(C#N)C1c1ccco1 (stereo not given) | u | 10µM* | x | -3%
Cc1ccc(-n2cnc3c(sc4nccc(N(C)C)c43)c2=O)cc1 | 40% | 6.3µM* | x | 12%
CCCN(CCC)CCCNC(=O)c1cc2cc3ccc(OC)cc3nc2o1 | 27% | u | >57 | -1%
CN1CCN(CCCNC(=O)c2cc3c(=O)n(C)c4ccccc4c3s2)CC1 | 33% | 10µM* | >57 | 5%
[C-]#[N+]/C(C#N)=C\c1cc(C(C)(C)C)c(O)c(C(C)(C)C)c1 | x | 0.1µM* | x | x
CC1(C(=O)NCc2cccnc2)CCC(=O)N1CCc1ccccc1 (stereo not given) | 4µM*[single pt active] | -8% | >57 | 16%
COc1ccc(S(=O)(=O)NCCSCc2ccco2)cc1 | 13µM*[single pt active] | -4% | >57 | 14%
Brc1ccc(-c2nnc3sc(CNCc4ccc5c(c4)OCO5)cn23)cc1 | 4µM*[single pt active] | -10% | >57 | 8%
Nc1c(S(=O)(=O)O)cc(S(=O)(=O)O)c2ccc(N=Nc3ccccc3)c(O)c12 | -8%[5.75 µM] | 0%[8 µM] | >57 | -5%[5.75 µM]
O=c1[nH]c2cc3c(cc2cc1C(c1nnnn1Cc1ccccc1)N1CCCc2ccccc21)OCO3 (stereo not given) | 3.2µM* | -10% | >57 | 8%
